Results: publication PMC5540273 (PLoS ONE, 2017)

Tests used:
Settings in all cases: concentration: 1 μM, replicates: in singlicate; n = 1
ACVR1 = system: ACVR1
ACVR2A = system: ACVR2A
ACVR2B = system: ACVR2B
ACVRL1 = system: ACVRL1
ADCK3 = system: T1, ADCK3
T1 construct: gene CABC1

ADCK4 = system: ADCK4
AKT1 = system: AKT1
AKT2 = system: AKT2
AKT3 = system: AKT3
ALK = system: ALK
AMPK-alpha1 = system: T2, AMPK-alpha1
T2 construct: gene PRKAA1

AMPK-alpha2 = system: T3, AMPK-alpha2
T3 construct: gene PRKAA2

ANKK1 = system: ANKK1
ARK5 = system: T4, ARK5
T4 construct: gene NUAK1

ASK1 = system: T5, ASK1
T5 construct: gene MAP3K5

ASK2 = system: T6, ASK2
T6 construct: gene MAP3K6

AURKA = system: AURKA
AURKB = system: AURKB
AURKC = system: AURKC
AXL = system: AXL
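Note: KINOMEscan kinase panel screen.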

Row | SMILES | %Inh (ACVR1) | %Inh (ACVR2A) | %Inh (ACVR2B) | %Inh (ACVRL1) | %Inh (ADCK3) | %Inh (ADCK4) | %Inh (AKT1) | %Inh (AKT2) | %Inh (AKT3) | %Inh (ALK) | %Inh (AMPK-alpha1) | %Inh (AMPK-alpha2) | %Inh (ANKK1) | %Inh (ARK5) | %Inh (ASK1) | %Inh (ASK2) | %Inh (AURKA) | %Inh (AURKB) | %Inh (AURKC) | %Inh (AXL)
1 | CS(=O)(=O)CCNCc1nc(-c2ccc3ncnc(Nc4ccc5c(cnn5Cc5ccccc5)c4)c3c2)cs1.Cl.Cl [GW569716] | 1% | 0% | 0% | 0% | 10% | 54% | 0% | 2% | 0% | 31% | 0% | 0% | 0% | 0% | 0% | 0% | 32% | 29% | 0% | 0%
2 | COc1ccc(-c2coc3ccc(-c4nnc(C)o4)cc23)cc1 | 0% | 5% | 0% | 27% | 9% | 0% | 8% | 0% | 2% | 0% | 0% | 3% | 0% | 0% | 0% | 10% | 0% | 18% | 0% | 0%
3 | CC(=O)c1c(C)c2cnc(Nc3ccc(N4CCNCC4)cn3)nc2n(C2CCCC2)c1=O | 0% | 0% | 0% | 0% | 0% | 0% | 0% | 0% | 11% | 5% | 0% | 0% | 0% | 0% | 0% | 0% | 0% | 0% | 0% | 0%
4 | COc1cccc(C2=C(Nc3cc(Cl)c(O)c(Cl)c3)C(=O)NC2=O)c1 [SB-390767] | 20% | 0% | 2% | 19% | 1% | 0% | 0% | 0% | 0% | 29% | 8% | 0% | 0% | 26% | 4% | 7% | 0% | 0% | 8% | 0%
5 | COC(=O)c1cccc(NC(=O)NC2CCN(c3ccnc(Nc4ccc(OC)cc4)n3)C2)c1 (stereo not drawn) [GSK1379746] | 41% | 0% | 0% | 0% | 18% | 52% | 0% | 11% | 0% | 20% | 0% | 0% | 0% | 31% | 22% | 0% | 10% | 25% | 28% | 0%
6 | COc1ccc2cc(-c3nc(-c4ccccc4C(C)C)[nH]c3-c3ccncc3)ccc2c1 [SB-660566] | 17% | 0% | 0% | 34% | 5% | 17% | 0% | 41% | 0% | 38% | 17% | 0% | 6% | 18% | 16% | 3% | 5% | 30% | 0% | 36%
7 | COc1cc2ncnc(Nc3cccc(Br)c3)c2cc1OC.Cl [GI230329] | 0% | 0% | 0% | 0% | 19% | 52% | 0% | 0% | 16% | 0% | 0% | 0% | 8% | 17% | 0% | 6% | 6% | 0% | 6% | 10%
8 | Nc1cccc(-c2ccc3c(N)n[nH]c3c2)n1 [GSK2192730] | 0% | 0% | 9% | 0% | 1% | 0% | 0% | 0% | 0% | 21% | 0% | 0% | 17% | 0% | 0% | 13% | 8% | 15% | 22% | 0%
9 | COc1ccc(Nc2nccc(N3CCC(NC(=O)C(C)c4ccc(Cl)cc4)C3)n2)cc1 (stereo not drawn) [GSK1379735] | 14% | 0% | 0% | 0% | 22% | 17% | 0% | 9% | 0% | 25% | 0% | 21% | 0% | 22% | 10% | 4% | 0% | 24% | 49% | 16%
10 | O=c1cc(N2CCOCC2)nc2n(Cc3cccc(Cl)c3Cl)c3ccccc3n12 [GSK2299009] | 0% | 0% | 0% | 6% | 13% | 36% | 0% | 21% | 0% | 25% | 5% | 16% | 6% | 0% | 2% | 0% | 17% | 7% | 46% | 59%
11 | Nc1ncnc2occ(-c3ccc4c(c3)CCN4C(=O)Cc3cc(F)ccc3F)c12 [GSK2645446] | 0% | 0% | 0% | 0% | 8% | 0% | 0% | 0% | 0% | 0% | 4% | 0% | 3% | 12% | 0% | 0% | 0% | 48% | 40% | 34%
12 | O=c1cc(N2CCOCC2)nc2n(Cc3ccccc3F)ccn12 [GSK2297428] | 0% | 0% | 0% | 0% | 13% | 8% | 0% | 0% | 0% | 0% | 0% | 0% | 9% | 0% | 0% | 0% | 0% | 13% | 0% | 0%
13 | Cc1ccccc1Cn1ccn2c(=O)cc(N3CCOCC3)nc12 [GSK2269905] | 25% | 0% | 0% | 0% | 16% | 17% | 0% | 16% | 0% | 28% | 0% | 1% | 10% | 5% | 0% | 0% | 0% | 30% | 0% | 9%
14 | COc1ccc(Nc2nccc(-c3ccc(NC(=O)c4cc5cc(F)ccc5[nH]4)cc3)n2)cc1 [GSK1229496] | 0% | 0% | 0% | 0% | 5% | 29% | 0% | 0% | 0% | 17% | 0% | 0% | 0% | 0% | 2% | 0% | 0% | 5% | 0% | 0%
15 | O=C(Nc1n[nH]c2nc(-c3cccs3)c(Br)cc12)C1CCCC1 [SB-743341] | 0% | 0% | 7% | 9% | 7% | 0% | 0% | 40% | 0% | 1% | 29% | 40% | 35% | 0% | 0% | 12% | 17% | 27% | 10% | 0%
16 | CSc1ccc(-c2nc3n(c2-c2ccncc2)CCC3)cc1 [SKF-105561] | 5% | 0% | 2% | 21% | 0% | 0% | 6% | 0% | 6% | 8% | 0% | 0% | 0% | 0% | 12% | 17% | 10% | 0% | 0% | 0%
17 | CNc1nc(-c2ccc3c(N)n[nH]c3c2)cc(N2C[C@@H](C(=O)Nc3ccccc3)CC[C@H]2C)n1 [GSK2298859] | 0% | 0% | 12% | 0% | 22% | 26% | 0% | 2% | 0% | 3% | 0% | 0% | 1% | 25% | 0% | 12% | 12% | 16% | 43% | 8%
18 | CNCc1ccc2nc(NC(=O)c3ccc(C(C)(C)C)cc3)cn2c1 | 2% | 0% | 0% | 7% | 0% | 13% | 5% | 8% | 17% | 16% | 0% | 13% | 40% | 0% | 21% | 0% | 8% | 22% | 25% | 15%
19 | CCn1c(-c2c(N)noc2C)nc2cnccc21 [SB-737856] | 21% | 0% | 0% | 0% | 23% | 24% | 0% | 18% | 0% | 35% | 4% | 0% | 0% | 25% | 0% | 0% | 0% | 32% | 4% | 0%
20 | COc1ccc(Nc2nccc(N3CCC(NC(=O)C(C)c4ccc(Cl)cc4)CC3)n2)cc1 (stereo not drawn) [GSK1379812] | 8% | 0% | 0% | 0% | 25% | 18% | 0% | 0% | 3% | 18% | 35% | 11% | 3% | 20% | 0% | 0% | 23% | 4% | 42% | 0%
21 | FC(F)(F)c1ccccc1-c1cc(-c2c[nH]nc2-c2ccccn2)ccn1 [GW679396] | 0% | 3% | 17% | 0% | 4% | 0% | 0% | 7% | 16% | 18% | 0% | 25% | 0% | 0% | 10% | 0% | 44% | 0% | 16% | 0%
